Results from PubChem BioAssay (NCI).
The panel holds about 83,000 compounds, 20% with a hit somewhere; the sample as a whole holds those more often.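 Cell lines were cultured in 96-well plates, exposed to a single compound concentration, and assessed for percent growth 48 hours later.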 Activity calls are given as the source filed them. How the source made its calls: active means growth percent below 10; inactive means the rest.

Tests used:
Experiment in all cases: NCI-60 one-dose screen, 48 h (100 = growth as untreated, 0 = no growth, -100 = all killed)
Settings in all cases: 10 µM unless noted
DU-145 prostate = test system: DU-145 prostate
K-562 leukemia = test system: K-562 leukemia
MALME-3M melanoma = test system: MALME-3M melanoma
MDA-MB-231 breast = test system: MDA-MB-231 breast
SF-268 CNS = test system: SF-268 CNS
SF-295 CNS = test system: SF-295 CNS
SF-539 CNS = test system: SF-539 CNS
M14 melanoma = test system: M14 melanoma
HCT-15 colon = test system: HCT-15 colon
HT29 colon = test system: HT29 colon
SNB-75 CNS = test system: SNB-75 CNS
SNB-19 CNS = test system: SNB-19 CNS
U251 CNS = test system: U251 CNS
PC-3 prostate = test system: PC-3 prostate
SK-MEL-5 melanoma = test system: SK-MEL-5 melanoma
UACC-62 melanoma = test system: UACC-62 melanoma
LOX IMVI melanoma = test system: LOX IMVI melanoma
SK-MEL-28 melanoma = test system: SK-MEL-28 melanoma
RXF 393 renal = test system: RXF 393 renal
UACC-257 melanoma = test system: UACC-257 melanoma

Measured: growth

COCCCNS(=O)(=O)c1ncnc2nc[nH]c12
inactive: DU-145 prostate 98.5% | K-562 leukemia 109% | MALME-3M melanoma 107% | MDA-MB-231 breast 124% | SF-268 CNS 106% | SF-295 CNS 129% | SF-539 CNS 99.1% | M14 melanoma 92.6% | HCT-15 colon 124% | HT29 colon 125% | SNB-75 CNS 116% | SNB-19 CNS 122% | U251 CNS 124% | PC-3 prostate 106% | SK-MEL-5 melanoma 109% | UACC-62 melanoma 112% | LOX IMVI melanoma 111% | SK-MEL-28 melanoma 152%

c1ccc(CN=C(NCc2ccccc2)NCc2ccccc2)cc1
active: UACC-257 melanoma -13.2%
inactive: DU-145 prostate 66.4% | K-562 leukemia 35.7% | MDA-MB-231 breast 70.8% | RXF 393 renal 91.7% | SF-268 CNS 63.8% | SF-295 CNS 30% | SF-539 CNS 93.6% | M14 melanoma 52.9% | HCT-15 colon 79.7% | HT29 colon 62.6% | SNB-75 CNS 59.3% | SNB-19 CNS 68.1% | U251 CNS 51.9% | PC-3 prostate 24.9% | SK-MEL-5 melanoma 35% | UACC-62 melanoma 63.8% | LOX IMVI melanoma 59.8% | SK-MEL-28 melanoma 98.8%

Cc1nn(-c2ccccc2)cc1/C=C1\SC(N2CCCCC2)=NC1=O
inactive: DU-145 prostate 91.4% | K-562 leukemia 32.1% | MDA-MB-231 breast 76.4% | RXF 393 renal 86% | SF-268 CNS 91.3% | SF-295 CNS 128% | SF-539 CNS 60.9% | UACC-257 melanoma 99.3% | M14 melanoma 92.6% | HCT-15 colon 22% | HT29 colon 55.4% | SNB-75 CNS 102% | SNB-19 CNS 82.5% | U251 CNS 79.4% | PC-3 prostate 71% | SK-MEL-5 melanoma 68.8% | UACC-62 melanoma 78.4% | LOX IMVI melanoma 68.1% | SK-MEL-28 melanoma 108%

O=C(/C=C/c1c(-c2ccccc2)[nH]c2ccccc12)S(=O)(=O)c1ccccc1
active: K-562 leukemia 9.37%
inactive: DU-145 prostate 76% | MALME-3M melanoma 88.2% | MDA-MB-231 breast 63.3% | SF-268 CNS 89.5% | SF-295 CNS 63.5% | SF-539 CNS 89.5% | M14 melanoma 51.7% | HCT-15 colon 38.1% | HT29 colon 34% | SNB-75 CNS 84.5% | SNB-19 CNS 82.4% | U251 CNS 76.5% | PC-3 prostate 36.5% | UACC-62 melanoma 39.1% | LOX IMVI melanoma 56.5% | SK-MEL-28 melanoma 72.5%

CCN(CC)CCOCC[C@H]1CC[C@H]2[C@@H]3[C@H](C)Cc4cc(OS(N)(=O)=O)ccc4[C@H]3CC[C@]12C
active: DU-145 prostate -58.6% | K-562 leukemia -63.8% | MALME-3M melanoma -67.5% | MDA-MB-231 breast -67.3% | SF-268 CNS -80.2% | SF-295 CNS -65% | SF-539 CNS -96.1% | M14 melanoma -97.1% | HCT-15 colon -37% | HT29 colon -63.8% | SNB-75 CNS -42.7% | SNB-19 CNS -94.4% | U251 CNS -71% | PC-3 prostate -88.8% | SK-MEL-5 melanoma -90.4% | UACC-62 melanoma -79.7% | LOX IMVI melanoma -65% | SK-MEL-28 melanoma -91.1%

O=C1OC2(c3ccccc31)c1ccccc1-c1ccccc12
inactive: DU-145 prostate 114% | K-562 leukemia 36.5% | MDA-MB-231 breast 68.3% | RXF 393 renal 96.8% | SF-268 CNS 86.8% | SF-295 CNS 75.4% | SF-539 CNS 99.2% | UACC-257 melanoma 88.7% | M14 melanoma 50.7% | HCT-15 colon 71.4% | HT29 colon 74.6% | SNB-75 CNS 61.2% | SNB-19 CNS 83% | U251 CNS 63.6% | PC-3 prostate 74.4% | SK-MEL-5 melanoma 78.9% | UACC-62 melanoma 57.4% | LOX IMVI melanoma 77.6% | SK-MEL-28 melanoma 74.5%

COc1cccc(N2CCN(CC(=O)N3CCN(c4nnc(-c5ccc(Cl)cc5)c(-c5ccc(Cl)cc5)n4)CC3)CC2)c1
inactive: DU-145 prostate 89% | K-562 leukemia 32.6% | MALME-3M melanoma 92.2% | MDA-MB-231 breast 83.1% | SF-268 CNS 84.1% | SF-295 CNS 66.7% | SF-539 CNS 57.8% | M14 melanoma 70.5% | HCT-15 colon 49.5% | HT29 colon 51% | SNB-75 CNS 76.3% | SNB-19 CNS 77.1% | U251 CNS 65.7% | PC-3 prostate 15.8% | SK-MEL-5 melanoma 48.4% | UACC-62 melanoma 70.4% | LOX IMVI melanoma 65% | SK-MEL-28 melanoma 88.7%
